# According to publication PMC7862700, “An all-to-all approach to the identification of sequence-specific readers for epigenetic DNA modifications on cytosine”:
# How the values were obtained:
# Assay in all cases: DAPPL (digital affinity profiling via proximity ligation, sequencing); 10 mM Tris-HCl pH 7.5, 50 mM NaCl, 1 mM DTT, 4% glycerol, room temperature, 30 min; GST-TFs on glutathione beads, 16-mer random dsDNA library, 0.1% formaldehyde crosslink after washing; high values mean tight binding
# FEV = molecular target: T1, FEV (Homo sapiens, UniProt Q99581 1-238); conditions: protein: recombinant; tags: N-terminal GST; dsDNA, one strand shown
# T1 sequence: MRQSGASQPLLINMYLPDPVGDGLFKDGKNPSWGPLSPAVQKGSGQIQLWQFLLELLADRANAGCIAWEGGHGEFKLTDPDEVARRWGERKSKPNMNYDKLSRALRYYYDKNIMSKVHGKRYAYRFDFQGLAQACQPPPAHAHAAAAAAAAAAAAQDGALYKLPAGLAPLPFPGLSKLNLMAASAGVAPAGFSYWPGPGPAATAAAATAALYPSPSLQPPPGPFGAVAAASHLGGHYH
# How it was run: (§1)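 Pools of DNA-barcoded human transcription factors, expressed in yeast as GST fusions on glutathione beads and combined with a tag-only sample, were incubated with 200 nmole of a 16-mer random double-stranded DNA library. Incubation took 30 min at room temperature in Tris/NaCl/DTT/glycerol buffer and was followed by washing, 0.1% formaldehyde crosslinking, proximity ligation (BsaI/T4 ligase, 1 h, 37 °C), PCR amplification and sequencing on an Illumina NextSeq500. Binding signal is the ratio of a hexamer's read frequency for a factor to its frequency for the tag-only sample.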
# ETV5 = ETV5 (Homo sapiens, UniProt P41161 1-510); conditions: protein: recombinant; tags: N-terminal GST; dsDNA, one strand shown
# How it was run: as §1
# HSF1 = HSF1 (Homo sapiens, UniProt Q00613 1-529); conditions: protein: recombinant; tags: N-terminal GST; chain copies: 3; dsDNA, one strand shown
# How it was run: as §1
# SPIC = molecular target: T2, SPIC (Homo sapiens, UniProt Q8N5J4 1-248); conditions: protein: recombinant; tags: N-terminal GST; dsDNA, one strand shown
# T2 sequence: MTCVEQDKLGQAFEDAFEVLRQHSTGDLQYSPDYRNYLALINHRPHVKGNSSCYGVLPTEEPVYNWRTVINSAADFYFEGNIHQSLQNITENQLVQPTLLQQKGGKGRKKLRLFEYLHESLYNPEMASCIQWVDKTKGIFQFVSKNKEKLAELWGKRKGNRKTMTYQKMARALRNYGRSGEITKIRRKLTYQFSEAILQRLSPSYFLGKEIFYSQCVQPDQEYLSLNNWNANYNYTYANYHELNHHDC
# How it was run: as §1
# ELF4 = ELF4 (Homo sapiens, UniProt Q99607 1-663); conditions: protein: recombinant; tags: N-terminal GST; dsDNA, one strand shown
# How it was run: as §1
# ELK4 = molecular target: T3, ELK4 (Homo sapiens, UniProt P28324-2 1-405); conditions: protein: recombinant; tags: N-terminal GST; dsDNA, one strand shown
# T3 sequence: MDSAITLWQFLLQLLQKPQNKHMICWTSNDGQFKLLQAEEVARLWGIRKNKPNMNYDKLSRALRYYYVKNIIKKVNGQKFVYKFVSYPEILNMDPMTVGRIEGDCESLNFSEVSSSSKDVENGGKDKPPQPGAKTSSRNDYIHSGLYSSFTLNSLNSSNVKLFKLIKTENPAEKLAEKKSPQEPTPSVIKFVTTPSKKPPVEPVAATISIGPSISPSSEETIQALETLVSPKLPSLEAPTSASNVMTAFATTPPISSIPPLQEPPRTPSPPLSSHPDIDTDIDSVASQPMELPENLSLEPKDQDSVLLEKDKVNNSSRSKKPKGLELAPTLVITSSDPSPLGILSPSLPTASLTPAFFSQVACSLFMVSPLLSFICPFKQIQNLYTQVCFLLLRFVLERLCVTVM
# How it was run: as §1
# ETV2 = molecular target: T4, ETV2 (Homo sapiens, UniProt O00321 1-342); conditions: protein: recombinant; tags: N-terminal GST; dsDNA, one strand shown
# T4 sequence: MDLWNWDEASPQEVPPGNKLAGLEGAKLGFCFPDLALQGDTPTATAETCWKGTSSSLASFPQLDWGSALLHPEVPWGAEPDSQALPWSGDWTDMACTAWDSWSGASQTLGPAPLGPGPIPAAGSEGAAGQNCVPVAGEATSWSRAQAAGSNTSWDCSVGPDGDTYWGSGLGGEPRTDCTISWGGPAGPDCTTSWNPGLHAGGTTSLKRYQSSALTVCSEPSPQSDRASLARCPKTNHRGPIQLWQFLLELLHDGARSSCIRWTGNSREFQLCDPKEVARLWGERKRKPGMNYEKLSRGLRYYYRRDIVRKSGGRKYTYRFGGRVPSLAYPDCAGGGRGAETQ
# How it was run: as §1
# ELF3 = molecular target: T5, ELF3 (Homo sapiens, UniProt P78545 1-371); conditions: protein: recombinant; tags: N-terminal GST; dsDNA, one strand shown
# T5 sequence: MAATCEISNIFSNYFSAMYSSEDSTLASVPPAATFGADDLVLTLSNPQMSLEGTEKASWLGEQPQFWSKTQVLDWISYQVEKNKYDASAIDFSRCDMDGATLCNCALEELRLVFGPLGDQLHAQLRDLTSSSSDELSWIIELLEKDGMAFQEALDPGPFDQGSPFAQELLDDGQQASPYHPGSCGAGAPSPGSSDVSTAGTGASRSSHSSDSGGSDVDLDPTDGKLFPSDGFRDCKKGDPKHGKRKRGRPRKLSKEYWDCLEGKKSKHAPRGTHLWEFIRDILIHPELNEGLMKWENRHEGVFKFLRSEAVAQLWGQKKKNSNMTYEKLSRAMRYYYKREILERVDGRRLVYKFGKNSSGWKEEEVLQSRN
# How it was run: as §1
# CRX = CRX (Homo sapiens, UniProt O43186 1-299); conditions: protein: recombinant; tags: N-terminal GST; dsDNA, one strand shown
# How it was run: as §1
# ETV1 = ETV1 (Homo sapiens, UniProt P50549 1-477); conditions: protein: recombinant; tags: N-terminal GST; dsDNA, one strand shown
# How it was run: as §1
# ERF = molecular target: T6, ERF (Homo sapiens, UniProt P50548 1-548); conditions: protein: recombinant; tags: N-terminal GST; dsDNA, one strand shown
# T6 sequence: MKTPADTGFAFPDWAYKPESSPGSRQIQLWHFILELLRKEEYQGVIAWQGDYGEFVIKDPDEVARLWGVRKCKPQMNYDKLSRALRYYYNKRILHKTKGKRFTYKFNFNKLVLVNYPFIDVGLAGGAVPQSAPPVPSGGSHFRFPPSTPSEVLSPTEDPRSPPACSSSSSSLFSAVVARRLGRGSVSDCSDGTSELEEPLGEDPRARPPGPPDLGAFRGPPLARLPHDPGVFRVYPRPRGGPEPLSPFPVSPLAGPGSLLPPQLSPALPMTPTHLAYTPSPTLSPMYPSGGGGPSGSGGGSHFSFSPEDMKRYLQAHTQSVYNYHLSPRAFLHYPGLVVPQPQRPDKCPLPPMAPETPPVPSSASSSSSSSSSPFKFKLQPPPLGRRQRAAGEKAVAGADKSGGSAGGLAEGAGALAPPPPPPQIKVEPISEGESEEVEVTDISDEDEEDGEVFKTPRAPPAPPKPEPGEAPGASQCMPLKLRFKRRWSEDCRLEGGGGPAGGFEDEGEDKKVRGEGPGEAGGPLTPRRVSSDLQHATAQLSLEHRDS
# How it was run: as §1
# ETV3L = molecular target: T7, ETV3L (Homo sapiens, UniProt Q6ZN32 1-361); conditions: protein: recombinant; tags: N-terminal GST; dsDNA, one strand shown
# T7 sequence: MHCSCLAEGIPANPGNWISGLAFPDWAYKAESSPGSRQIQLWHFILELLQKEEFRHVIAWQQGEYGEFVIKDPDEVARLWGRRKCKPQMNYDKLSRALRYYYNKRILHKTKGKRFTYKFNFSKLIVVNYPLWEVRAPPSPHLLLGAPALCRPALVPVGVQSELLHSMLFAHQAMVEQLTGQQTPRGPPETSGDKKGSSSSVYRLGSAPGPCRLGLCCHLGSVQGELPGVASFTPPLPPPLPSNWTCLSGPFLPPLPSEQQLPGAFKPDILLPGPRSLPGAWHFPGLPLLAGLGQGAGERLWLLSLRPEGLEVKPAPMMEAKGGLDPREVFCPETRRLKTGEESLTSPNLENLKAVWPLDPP
# How it was run: as §1
# ETS2 = molecular target: T8, ETS2 (Homo sapiens, UniProt P15036 1-469); conditions: protein: recombinant; tags: N-terminal GST; dsDNA, one strand shown
# T8 sequence: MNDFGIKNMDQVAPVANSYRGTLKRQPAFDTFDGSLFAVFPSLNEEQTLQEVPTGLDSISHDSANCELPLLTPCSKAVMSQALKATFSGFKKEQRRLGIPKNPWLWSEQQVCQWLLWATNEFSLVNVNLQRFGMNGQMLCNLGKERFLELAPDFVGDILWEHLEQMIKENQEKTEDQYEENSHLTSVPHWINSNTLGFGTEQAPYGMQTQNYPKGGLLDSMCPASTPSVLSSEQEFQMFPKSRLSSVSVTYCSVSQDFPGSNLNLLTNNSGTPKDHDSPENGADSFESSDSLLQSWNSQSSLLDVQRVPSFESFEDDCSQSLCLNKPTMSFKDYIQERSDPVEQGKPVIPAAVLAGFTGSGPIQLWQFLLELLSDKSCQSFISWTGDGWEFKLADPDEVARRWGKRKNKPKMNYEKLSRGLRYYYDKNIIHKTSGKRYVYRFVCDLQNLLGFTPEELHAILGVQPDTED
# How it was run: as §1
# SPDEF = molecular target: T9, SPDEF (Homo sapiens, UniProt O95238 1-335); conditions: protein: recombinant; tags: N-terminal GST; dsDNA, one strand shown
# T9 sequence: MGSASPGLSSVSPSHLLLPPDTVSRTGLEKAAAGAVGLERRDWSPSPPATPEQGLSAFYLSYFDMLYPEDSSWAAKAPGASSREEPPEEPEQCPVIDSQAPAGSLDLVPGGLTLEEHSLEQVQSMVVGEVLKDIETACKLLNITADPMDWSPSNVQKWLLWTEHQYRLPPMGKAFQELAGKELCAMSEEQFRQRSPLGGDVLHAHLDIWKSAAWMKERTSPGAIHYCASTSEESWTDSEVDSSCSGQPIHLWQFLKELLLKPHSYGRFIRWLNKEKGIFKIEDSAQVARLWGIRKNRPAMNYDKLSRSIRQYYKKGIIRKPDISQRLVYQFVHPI
# How it was run: as §1
# ETV7 = molecular target: T10, ETV7 (Homo sapiens, UniProt Q9Y603 1-341); conditions: protein: recombinant; tags: N-terminal GST; dsDNA, one strand shown
# T10 sequence: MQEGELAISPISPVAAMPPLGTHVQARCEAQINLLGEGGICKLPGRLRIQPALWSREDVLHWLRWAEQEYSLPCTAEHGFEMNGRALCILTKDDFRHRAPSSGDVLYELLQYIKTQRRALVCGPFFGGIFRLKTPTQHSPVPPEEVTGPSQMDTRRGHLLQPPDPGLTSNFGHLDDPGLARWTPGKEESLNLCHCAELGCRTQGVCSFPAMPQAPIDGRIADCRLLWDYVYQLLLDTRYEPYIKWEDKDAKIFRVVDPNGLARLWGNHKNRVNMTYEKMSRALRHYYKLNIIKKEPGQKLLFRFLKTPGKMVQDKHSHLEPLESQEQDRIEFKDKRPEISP
# How it was run: as §1
# ELF5 = molecular target: T11, ELF5 (Homo sapiens, UniProt Q9UKW6-2 1-255); conditions: protein: recombinant; tags: N-terminal GST; dsDNA, one strand shown
# T11 sequence: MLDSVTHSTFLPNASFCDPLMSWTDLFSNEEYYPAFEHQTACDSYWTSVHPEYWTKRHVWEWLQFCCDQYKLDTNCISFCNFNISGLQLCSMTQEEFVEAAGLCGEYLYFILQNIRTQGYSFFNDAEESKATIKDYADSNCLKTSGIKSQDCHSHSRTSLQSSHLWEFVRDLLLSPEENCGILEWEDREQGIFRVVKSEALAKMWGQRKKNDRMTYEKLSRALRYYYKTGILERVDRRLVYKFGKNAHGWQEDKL
# How it was run: as §1
# ETV3 = molecular target: T12, ETV3 (Homo sapiens, UniProt P41162-2 1-143); conditions: protein: recombinant; tags: N-terminal GST; dsDNA, one strand shown
# T12 sequence: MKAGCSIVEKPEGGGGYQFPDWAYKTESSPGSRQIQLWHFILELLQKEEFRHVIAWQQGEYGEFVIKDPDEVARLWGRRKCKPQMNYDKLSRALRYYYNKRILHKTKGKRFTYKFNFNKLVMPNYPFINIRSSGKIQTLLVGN
# How it was run: as §1
# ETV6 = ETV6 (Homo sapiens, UniProt P41212 1-452); conditions: protein: recombinant; tags: N-terminal GST; dsDNA, one strand shown
# How it was run: as §1
# Chain of HSF1 (Q00613 whole entry): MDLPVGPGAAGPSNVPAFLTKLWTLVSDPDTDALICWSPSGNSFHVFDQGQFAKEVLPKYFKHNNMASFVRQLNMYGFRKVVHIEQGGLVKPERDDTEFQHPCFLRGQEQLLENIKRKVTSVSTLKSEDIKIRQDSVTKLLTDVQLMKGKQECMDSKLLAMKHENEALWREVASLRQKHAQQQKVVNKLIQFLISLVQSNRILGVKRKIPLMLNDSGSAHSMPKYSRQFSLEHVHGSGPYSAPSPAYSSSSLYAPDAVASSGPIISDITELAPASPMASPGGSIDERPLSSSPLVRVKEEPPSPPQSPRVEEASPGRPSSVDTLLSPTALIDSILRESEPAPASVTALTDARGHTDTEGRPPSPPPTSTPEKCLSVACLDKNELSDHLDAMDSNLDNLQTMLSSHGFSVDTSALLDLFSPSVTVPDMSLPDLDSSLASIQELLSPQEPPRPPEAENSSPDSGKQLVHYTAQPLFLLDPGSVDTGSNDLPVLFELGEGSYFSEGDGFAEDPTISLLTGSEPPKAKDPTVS
# Chain of ETV5 (P41161 whole entry): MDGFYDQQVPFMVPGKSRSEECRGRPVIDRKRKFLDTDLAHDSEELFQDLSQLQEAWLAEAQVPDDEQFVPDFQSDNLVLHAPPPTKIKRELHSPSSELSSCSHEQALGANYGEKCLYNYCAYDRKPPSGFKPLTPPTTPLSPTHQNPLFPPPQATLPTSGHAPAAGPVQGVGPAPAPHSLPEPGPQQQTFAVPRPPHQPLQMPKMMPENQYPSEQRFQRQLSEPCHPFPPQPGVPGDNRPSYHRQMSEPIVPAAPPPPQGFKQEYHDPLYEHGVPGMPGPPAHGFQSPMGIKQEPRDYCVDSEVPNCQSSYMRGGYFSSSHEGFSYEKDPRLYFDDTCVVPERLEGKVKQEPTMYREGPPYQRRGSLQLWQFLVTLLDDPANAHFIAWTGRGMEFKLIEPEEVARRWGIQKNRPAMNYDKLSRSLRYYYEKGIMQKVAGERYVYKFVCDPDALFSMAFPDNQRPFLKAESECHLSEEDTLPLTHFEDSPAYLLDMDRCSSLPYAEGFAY
# Chain of CRX (O43186 whole entry): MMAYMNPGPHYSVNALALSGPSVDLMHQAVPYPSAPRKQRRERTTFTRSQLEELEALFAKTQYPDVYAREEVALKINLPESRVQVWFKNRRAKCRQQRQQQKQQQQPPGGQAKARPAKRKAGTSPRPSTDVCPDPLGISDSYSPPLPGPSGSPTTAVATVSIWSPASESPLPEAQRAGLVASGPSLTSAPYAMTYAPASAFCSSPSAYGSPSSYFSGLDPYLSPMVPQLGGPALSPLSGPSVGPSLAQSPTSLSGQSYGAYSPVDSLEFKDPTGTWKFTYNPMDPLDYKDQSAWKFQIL
# Chain of ETV6 (P41212 whole entry): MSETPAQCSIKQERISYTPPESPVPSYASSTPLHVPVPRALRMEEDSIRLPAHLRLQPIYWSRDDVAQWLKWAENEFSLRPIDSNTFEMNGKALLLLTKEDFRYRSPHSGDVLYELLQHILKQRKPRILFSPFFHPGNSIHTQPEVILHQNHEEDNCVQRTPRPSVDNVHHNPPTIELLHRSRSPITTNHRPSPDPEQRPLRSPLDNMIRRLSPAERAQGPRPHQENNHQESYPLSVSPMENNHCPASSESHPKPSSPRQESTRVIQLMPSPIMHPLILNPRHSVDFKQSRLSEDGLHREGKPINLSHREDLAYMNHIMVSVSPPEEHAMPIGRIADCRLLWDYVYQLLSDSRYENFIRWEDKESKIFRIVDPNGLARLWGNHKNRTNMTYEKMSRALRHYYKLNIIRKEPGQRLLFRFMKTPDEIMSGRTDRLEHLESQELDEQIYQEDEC
# Chain of ETV1 (P50549 whole entry): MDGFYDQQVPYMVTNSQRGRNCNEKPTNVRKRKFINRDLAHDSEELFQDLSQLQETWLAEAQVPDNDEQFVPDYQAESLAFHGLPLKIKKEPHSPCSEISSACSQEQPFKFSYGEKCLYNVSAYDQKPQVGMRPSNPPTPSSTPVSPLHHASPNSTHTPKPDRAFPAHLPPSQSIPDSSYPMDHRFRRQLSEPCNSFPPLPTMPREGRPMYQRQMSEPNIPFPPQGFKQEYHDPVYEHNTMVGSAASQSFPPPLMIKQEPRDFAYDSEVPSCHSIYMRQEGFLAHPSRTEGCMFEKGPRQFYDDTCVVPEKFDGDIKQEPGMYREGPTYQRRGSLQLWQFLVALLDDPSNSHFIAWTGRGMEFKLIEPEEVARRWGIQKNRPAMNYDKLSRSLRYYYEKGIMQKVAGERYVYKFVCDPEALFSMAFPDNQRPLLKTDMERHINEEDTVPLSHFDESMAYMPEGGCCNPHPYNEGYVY
# Chain of ELF4 (Q99607 whole entry): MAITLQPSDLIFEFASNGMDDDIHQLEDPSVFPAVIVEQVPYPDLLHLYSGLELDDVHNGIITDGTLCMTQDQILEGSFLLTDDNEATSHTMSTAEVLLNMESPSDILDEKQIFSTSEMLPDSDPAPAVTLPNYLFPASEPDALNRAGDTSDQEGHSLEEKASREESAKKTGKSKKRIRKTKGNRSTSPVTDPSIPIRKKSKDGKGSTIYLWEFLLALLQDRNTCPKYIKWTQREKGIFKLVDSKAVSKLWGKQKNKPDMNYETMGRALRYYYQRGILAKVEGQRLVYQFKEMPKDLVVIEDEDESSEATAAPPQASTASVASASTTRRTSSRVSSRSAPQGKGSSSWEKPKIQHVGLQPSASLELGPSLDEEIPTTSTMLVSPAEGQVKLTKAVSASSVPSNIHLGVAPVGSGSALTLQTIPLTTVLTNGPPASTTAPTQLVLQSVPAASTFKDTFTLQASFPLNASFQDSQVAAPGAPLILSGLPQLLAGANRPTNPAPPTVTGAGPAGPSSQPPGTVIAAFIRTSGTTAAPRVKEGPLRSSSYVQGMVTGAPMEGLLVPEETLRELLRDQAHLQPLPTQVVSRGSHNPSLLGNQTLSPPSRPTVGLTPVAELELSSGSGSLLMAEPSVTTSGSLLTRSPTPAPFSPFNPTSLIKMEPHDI
sequence,measurement,setting,value
CTCTGC,binding signal,FEV,"1.5 fold enrichment (6-mer frequency, TF over GST control)"
same,binding signal,ETV5,"1.49 fold enrichment (6-mer frequency, TF over GST control)"
same,binding signal,HSF1,"1.25 fold enrichment (6-mer frequency, TF over GST control)"
same,binding signal,SPIC,"1.55 fold enrichment (6-mer frequency, TF over GST control)"
same,binding signal,ELF4,"1.61 fold enrichment (6-mer frequency, TF over GST control)"
same,binding signal,ELK4,"1.86 fold enrichment (6-mer frequency, TF over GST control)"
same,binding signal,ETV2,"1.43 fold enrichment (6-mer frequency, TF over GST control)"
same,binding signal,ELF3,"1.56 fold enrichment (6-mer frequency, TF over GST control)"
same,binding signal,CRX,"1.2 fold enrichment (6-mer frequency, TF over GST control)"
same,binding signal,ETV1,"1.64 fold enrichment (6-mer frequency, TF over GST control)"
same,binding signal,ERF,"1.56 fold enrichment (6-mer frequency, TF over GST control)"
same,binding signal,ETV3L,"1.52 fold enrichment (6-mer frequency, TF over GST control)"
same,binding signal,ETS2,"1.54 fold enrichment (6-mer frequency, TF over GST control)"
same,binding signal,SPDEF,"1.4 fold enrichment (6-mer frequency, TF over GST control)"
same,binding signal,ETV7,"1.27 fold enrichment (6-mer frequency, TF over GST control)"
same,binding signal,ELF5,"1.34 fold enrichment (6-mer frequency, TF over GST control)"
same,binding signal,ETV3,"1.5 fold enrichment (6-mer frequency, TF over GST control)"
same,binding signal,ETV6,"1.27 fold enrichment (6-mer frequency, TF over GST control)"
